# PubChem BioAssay (NCI)
# About 83,000 compounds went through this panel and 20% of them were active in at least one assay; those are over-represented in the sample as a whole.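 Results are percent growth after 48 hours of single-concentration exposure. 100 means growth as in untreated cells, lower positive values show inhibition; negative values down to -100 show cell death.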 Unmarked numbers belong to inactive results. Active and inactive are the calls of the source. Rule for the calls: active = growth percent below 10; inactive = the rest.
# Tests used:
# Assay in all cases: NCI-60 one-dose screen, 48 h (100 = growth as untreated, 0 = no growth, -100 = all killed)
# Details in all cases: 10 µM unless noted
# [1] = tested on: NCI-H23 lung
# [2] = tested on: NCI-H226 lung
# [3] = tested on: NCI-H322M lung
# [4] = tested on: HOP-62 NSCLC
# [5] = tested on: NCI-H460 lung
# [6] = tested on: HOP-92 NSCLC
# [7] = tested on: NCI-H522 lung
# [8] = tested on: A549/ATCC NSCLC
# [9] = tested on: 786-0 renal
# [10] = tested on: COLO 205 colon
# [11] = tested on: DU-145 prostate
# [12] = tested on: K-562 leukemia
# [13] = tested on: MALME-3M melanoma
# [14] = tested on: MDA-MB-231 breast
# [15] = tested on: RXF 393 renal
# [16] = tested on: SF-268 CNS
# [17] = tested on: SF-295 CNS
# [18] = tested on: SF-539 CNS
# [19] = tested on: UACC-257 melanoma
# [20] = tested on: M14 melanoma
SMILES,growth [1],growth [2],growth [3] [%],growth [4],growth [5],growth [6],growth [7],growth [8],growth [9],growth [10],growth [11],growth [12] [%],growth [13],growth [14],growth [15],growth [16],growth [17],growth [18],growth [19] [%],growth [20] [%]
COc1ccc(NC(=O)c2ccc(Nc3ncnc4[nH]c(C)c(C)c34)cc2)cc1,102%,106%,101,108%,98.4%,111%,97.4%,94.8%,101%,115%,107%,105,114%,104%,105%,91.4%,96.6%,97.5%,101,110
COc1ccc(OCC(=O)OC(C)C)cc1,90.6%,95.3%,94,101%,105%,104%,97.9%,102%,104%,104%,101%,98.7,91.1%,98.1%,80.5%,92.5%,96.6%,98%,97.7,98.6
COc1ccc(C(=S)c2cc(OC)c(OC)c(OC)c2)cc1OC(=O)CCl,31.4%,103%,42.4,30.9%,7.23% (active),54.8%,12.9%,21.2%,27.4%,16.7%,9.36% (active),10.2,74.2%,32.9%,44.7%,39.3%,14.7%,9.83% (active),56.7,12.6
Nc1cc(N)nc(SCC(=O)O)n1,102%,103%,102,104%,106%,97.3%,79.7%,88%,99.1%,114%,104%,101,103%,95.4%,115%,101%,106%,102%,84.8,102
O=C1c2ccccc2C(=O)c2c1oc1c2c(=O)[nH]c2ccc(Cl)cc21,21.2%,-28.8% (active),14,-38.7% (active),-69.7% (active),-37.2% (active),-16.8% (active),-0.0514% (active),2.5% (active),85.7%,-45.4% (active),12.9,-51.7% (active),-42.2% (active),-46.3% (active),-31.7% (active),-1.34% (active),-28% (active),18.8,10.4
O=C(NCc1ccccc1)c1ccc2c(c1)NC(=O)[C@@H]1CCCN21,90.6%,103%,92.8,103%,94.7%,102%,91.3%,106%,95.9%,110%,99.7%,106,92.2%,103%,109%,95.6%,98.7%,105%,104,95.8
O=C1C(Cl)=C(NCCCN(CCCNC2=C(Cl)C(=O)c3ccccc3C2=O)C2=C(Cl)C(=O)c3ccccc3C2=O)C(=O)c2ccccc21,-13.5% (active),88.1%,61.5,102%,39.2%,87.9%,73.8%,45.6%,90.5%,-13.8% (active),-88% (active),12.2,-28.4% (active),38.5%,85.3%,74.7%,91.4%,88.3%,52.6,11.7
